Among the data in PMC7819943, “Rice protein-binding microarrays: a tool to detect cis-acting elements near promoter regions in rice” are binding signal values, retold here.

Whole data set: some 68,000 sequences, median “fluorescence intensity (a.u.)” near 9,100, cut for the highest 2% near 16,000. The sample holds the highest values, similar sequences and a random draw of the others, so the mix is not that of the screen.

OsWRKY34, sequence (Q0JBA9 entry or part of it): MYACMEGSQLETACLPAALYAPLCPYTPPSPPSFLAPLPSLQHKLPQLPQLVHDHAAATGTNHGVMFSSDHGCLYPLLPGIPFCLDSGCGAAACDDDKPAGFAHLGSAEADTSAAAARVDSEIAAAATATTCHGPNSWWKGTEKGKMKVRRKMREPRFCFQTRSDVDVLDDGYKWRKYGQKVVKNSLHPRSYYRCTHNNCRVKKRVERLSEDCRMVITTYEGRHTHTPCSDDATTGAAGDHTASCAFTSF

This test concerns the target OsWRKY34 (Oryza sativa, UniProt Q0JBA9 1-250). The experiment in a line: protein-binding microarray (RPBM); PBS, 2% BSA, 51.3 ng/ul salmon testes DNA, 50 uM zinc acetate, 200 nM TF, 25 C, 1 h; high values mean tight binding. Particulars: protein: recombinant; tags: N-terminal polyhistidine and DsRed monomer fusion (pET32a); label: CyDye5-dUTP incorporated in the synthesized complementary strand; 3' TTTTT single-stranded linker to array surface; dsDNA, one strand shown. In a few lines: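 Binding signal here means per-feature fluorescence intensity in arbitrary units. The values were read on an Axon 4000B scanner after a custom Agilent array, double-stranded by primer extension with Cy5-dUTP, was incubated with 200 nM protein at 25 °C for 1 h in PBS with 2% BSA, salmon testes DNA and 50 µM zinc acetate, then washed. The proteins were transcription factors with an N-terminal polyhistidine tag and DsRed, expressed in E. coli BL21-CodonPlus and purified on Ni–NTA.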
In the case of “GTAGTAGGTAGCAGCAGTCTCAAACATGTCTTCTGAGTAGCGGAGTCACCTAGTGCAG”, the binding signal is 9420 fluorescence intensity (a.u.). To “TTTTCTCACATGTTTGACCATTCGTCTTATTCAAAAATTTCGGAGTCACCTAGTGCAG” belongs 9990 fluorescence intensity (a.u.). In the case of “TGTCTACATACGCTCAATCCATTATTCCCCTATTACATCACGGAGTCACCTAGTGCAG”, the binding signal was 9500 fluorescence intensity (a.u.). To “GATGATGATGATTTTGGTAGGAGATATGGATCGTGTTGGTCGGAGTCACCTAGTGCAG” belongs 11300 fluorescence intensity (a.u.). Consider “GTGGGGCCCACCTGTCGGGGCGGTTGATGGGCTCTTCTAGCGGAGTCACCTAGTGCAG”, for which the binding signal is 8370 fluorescence intensity (a.u.). Then “TCCATCATCGTCGTCTCTGTGTGTGTCTGTGTGTGTGTGTCGGAGTCACCTAGTGCAG”, with 17900 fluorescence intensity (a.u.).

For “CCCTGGTGTTTGGATTTGGTTGTTCCTCGCGATTGCATTTCGGAGTCACCTAGTGCAG”, the binding signal was 15600 fluorescence intensity (a.u.). Then “TTCATATTCTTTTTTTTTTCGAGGTCATACTTTTTAATTCCGGAGTCACCTAGTGCAG”, with 12200 fluorescence intensity (a.u.); and “TCTCGTGTTCCTCTTCACTACCACTTCTAGAAGCTTCCTCCGGAGTCACCTAGTGCAG”, with 8020 fluorescence intensity (a.u.); and “CAATCCGGACCATATAAGTGTTTTCCTTTTTTAATTCTTTCGGAGTCACCTAGTGCAG”, with 11300 fluorescence intensity (a.u.). As to “GATGGCCTTGACCATGCAGAAACAGGCATGGTTTCCTTCGCGGAGTCACCTAGTGCAG”, the binding signal is 64500 fluorescence intensity (a.u.). Then “GTGGGGTTTTCGATGGTGTTTCATTCTTTTTCTCAATGTACGGAGTCACCTAGTGCAG”, with 20300 fluorescence intensity (a.u.). As for “CATCGAGTAGCCGCCGCCGCCACCTGGTGCTCGTGACGCCCGGAGTCACCTAGTGCAG”, the binding signal was 8670 fluorescence intensity (a.u.). Then “TGTTCGGTGGGCGAGGAGAGGAGTGGGTGGGAGTGGACTGCGGAGTCACCTAGTGCAG”, with 8780 fluorescence intensity (a.u.); and “GATTGGGCGATTTCATCTTCTTCTTGGCCTTGAGGCGGTACGGAGTCACCTAGTGCAG”, with 10000 fluorescence intensity (a.u.); and “GATTTAGTTTTAGTTTTTGTTTTTTTCCCACTTGGTTCTTCGGAGTCACCTAGTGCAG”, with 9450 fluorescence intensity (a.u.). “TCGTTCCTTCCTGTTGTTTCCTTTTCTTTTCCTTTATTTTCGGAGTCACCTAGTGCAG”: the binding signal was 8070 fluorescence intensity (a.u.). As to “GGTTGGCAGCGGCGGCGGAGGTGGGGAGAGGCGGGTGGTTCGGAGTCACCTAGTGCAG”, the binding signal was 13600 fluorescence intensity (a.u.). Consider “CTCACCGCGCCGCTCACCTCCTCAAGACCACCACCCACCACGGAGTCACCTAGTGCAG”, for which the binding signal was 9730 fluorescence intensity (a.u.). To “CGTTGACTTTTTTAAAAGTGTTTGACTGTTCGTCTTTTTTCGGAGTCACCTAGTGCAG” belongs 30500 fluorescence intensity (a.u.). To “GCGCGCGGGTGAGGAGGAGGAGGGGATGGGGAGGGGCCCGCGGAGTCACCTAGTGCAG” belongs 17700 fluorescence intensity (a.u.); to “TTTTGGTGGGTGGGTTTGGGACGTTGGATTGGTGGTGGACCGGAGTCACCTAGTGCAG”, 12600 fluorescence intensity (a.u.); to “GGAACGGCCAGCGGCGGCGGCGGGTAGGGTGGGGTGGGGCCGGAGTCACCTAGTGCAG”, 21600 fluorescence intensity (a.u.).

For the sequence “CTACACTGTCTTGCTCGCTCATTGTCTCTCTCTGCATTTGCGGAGTCACCTAGTGCAG”, the binding signal was 8580 fluorescence intensity (a.u.). For “TCATTTGATTTATTGTTAAATATATTTTTATGTATACATACGGAGTCACCTAGTGCAG”, the binding signal is 8550 fluorescence intensity (a.u.). Then “ACTTTGATCATAAAATGAGTTACTCTTACTTTCTTTTATTCGGAGTCACCTAGTGCAG”, with 8920 fluorescence intensity (a.u.). On to “ACCCTCCACCCGCCACCGCCACCGCCGCCTTCGCCGCCGCCGGAGTCACCTAGTGCAG”, for which the binding signal is 9250 fluorescence intensity (a.u.).

As for “TAGCTCATTCATGCCTCCATCGGTTGACTTTTTTTTTCTACGGAGTCACCTAGTGCAG”, the binding signal was 20500 fluorescence intensity (a.u.). Then “TATGTTCGGTATCGTATTAAATCTACTCCTATTTGTACCTCGGAGTCACCTAGTGCAG”, with 8570 fluorescence intensity (a.u.).

Regarding “TTTGGGGTTTGAGAAGGTTGAGGAGGAGTTGGGAGGTTGACGGAGTCACCTAGTGCAG”, the binding signal is 9580 fluorescence intensity (a.u.). As for “CACGCGATGAAATCATCTGCGCATCCTGTACTTTCAATTTCGGAGTCACCTAGTGCAG”, the binding signal was 8030 fluorescence intensity (a.u.). On to “AACAGCCTGTTTTTGTGTGTTTTTTTCGTAAGTAATTAGTCGGAGTCACCTAGTGCAG”, for which the binding signal was 8760 fluorescence intensity (a.u.). To “CTACTTGTGCTGTGTCTTTGTTTTTCTTTCACATTTCTAGCGGAGTCACCTAGTGCAG” belongs 14300 fluorescence intensity (a.u.); to “TCACCGATTCACTCTCCTAGTCCTAGAGTCCTGGTCCATCCGGAGTCACCTAGTGCAG”, 8440 fluorescence intensity (a.u.); to “CGTCGTGGCGGGTTCATCGGGAGGGGATTATTGATTTAGTCGGAGTCACCTAGTGCAG”, 21100 fluorescence intensity (a.u.). “ATTTTAATTAATCTCGTGTTGGGTTCTTATATGGTTTTTCCGGAGTCACCTAGTGCAG”: the binding signal is 8350 fluorescence intensity (a.u.).

As for “GGCGAGCGCGTCGTGGAGGGCGGGGAGGGAGTCGGGCTGGCGGAGTCACCTAGTGCAG”, the binding signal is 14400 fluorescence intensity (a.u.). As for “ATTATATTTTAGGTCGCATTTTGATTCTTTTCATGTAATCCGGAGTCACCTAGTGCAG”, the binding signal is 8660 fluorescence intensity (a.u.). Regarding “ATTTTAATGTATGACGCCGTTGACTTTTTGTCCAACGTTTCGGAGTCACCTAGTGCAG”, the binding signal is 25600 fluorescence intensity (a.u.). In the case of “GGTGACCATTCCTAGTTTCCTACCCCTCATGTTTTTCTTTCGGAGTCACCTAGTGCAG”, the binding signal is 17000 fluorescence intensity (a.u.). To “GGGGAGGCGAGGCGGCGAGGTTATAAAAACGGTGGGGTGGCGGAGTCACCTAGTGCAG” belongs 12200 fluorescence intensity (a.u.). For “TAAAAAAGTCAACGGCGTTAAACATTTTGGGATGGAGGGACGGAGTCACCTAGTGCAG”, the binding signal was 11200 fluorescence intensity (a.u.). To “CTTTTTTTTGGTTTGCCGTGTGGTGGGTTTCGGGTCCGCGCGGAGTCACCTAGTGCAG” belongs 14500 fluorescence intensity (a.u.); to “GCACACGCTTCATGTTGACATTTTATCGAATCGTGTTCTGCGGAGTCACCTAGTGCAG”, 8350 fluorescence intensity (a.u.).

As for “ATTGTTTGTCCCGTCCCTACATCACGCCAAAAGTCACAACCGGAGTCACCTAGTGCAG”, the binding signal was 11800 fluorescence intensity (a.u.).

Take “TTGTTCTTGCTGCATTTCTTCTTCTCGTTTTTTTTTCTTTCGGAGTCACCTAGTGCAG”: the binding signal was 16900 fluorescence intensity (a.u.). To “TTAGGGGTAGGCTAGAGATTGATTGGGGCTTATATGATAACGGAGTCACCTAGTGCAG” belongs 19700 fluorescence intensity (a.u.); to “AGTTTCAGAACTCACCTCTTTATTAATACATTTAGTTGTTCGGAGTCACCTAGTGCAG”, 8850 fluorescence intensity (a.u.). To “GTCTCATGTCACACTCACGTAGCTATATTTTTTATATTATCGGAGTCACCTAGTGCAG” belongs 9120 fluorescence intensity (a.u.); to “TATATCTATATGCCATATCATCTGTCTATCCTTTGTAAAGCGGAGTCACCTAGTGCAG”, 8740 fluorescence intensity (a.u.). To “TCTTTTTTCTCTTCTTCTTCTCCTCCATTCCATTCCATTTCGGAGTCACCTAGTGCAG” belongs 8930 fluorescence intensity (a.u.); to “TTTTATAAATTCGAGCGTGTGCGGGTTTCGTTTTCTCACTCGGAGTCACCTAGTGCAG”, 9840 fluorescence intensity (a.u.). On to “TTCATCCCCTAACCCTTTCTTTGTTCATCTTGTTCTTCCTCGGAGTCACCTAGTGCAG”, for which the binding signal was 9970 fluorescence intensity (a.u.).

For “ATTTTGAGTTTTTACTTGTAACGTTTGACCACTTGTCTTACGGAGTCACCTAGTGCAG”, the binding signal is 8620 fluorescence intensity (a.u.).
